Only some compounds are listed: those with a hit (about 19% of all), similar ones and a draw of the others.
HT1080NT lethal – qHTS for induction of synthetic lethality in tumor cells producing 2HG: qHTS for the HT-1080-NT fibrosarcoma cell line | HT-1080-NT fibrosarcoma viability, CellTiter-Glo ATP luminescence, 48 h | Potency, µM (highest dose often 46.1 µM), hits mostly cytotoxic | hit rate 1.6% among 360,000 | AID 686970, 2013;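 further: NT is the 2HG producing partner of a matched IDH1 knockdown line; nearly all actives have a fitted effect of over 55% in size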
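Read-out is CellTiter-Glo luminescence after 10 minutes at room temperature, following 48 hours' compound treatment of HT-1080-NT cells (750 cells/well, RPMI, 5% FBS, 37 degrees C).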
DT40 TDP1 no CPT – qHTS for Inhibitors of human tyrosyl-DNA phosphodiesterase 1 (TDP1): qHTS in cells in absence of CPT; hit rate 15% among 420,000; Potency, µM (top dose mostly 46.2 µM), most hits filed as inhibitors; AID 686978, 2013; DT40 Tdp1-/- hTDP1 cells, no CPT, ATP luminescence, 48 h; further: nearly all actives have a fitted effect of over 55% in size
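Readout: luminescence from CellTiter-Glo after 30 min in the dark at RT. Cells: DT40 Tdp1-/- with stable hTDP1, 400/well. Exposure: compounds alone, ≥48 hr, 37 °C.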
DT40 TDP1 CPT – qHTS for Inhibitors of human tyrosyl-DNA phosphodiesterase 1 (TDP1): qHTS in cells in presence of CPT. chicken DT40 Tdp1-/-;hTDP1 cells + 20 nM CPT, ATP luminescence, 48 h. Potency, µM (highest dose often 46.2 µM), hits mostly inhibitors. hit rate 12% among 420,000. AID 686979, 2013; further: nearly all actives have a fitted effect of over 55% in size
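Chicken DT40 Tdp1-/- cells stably complemented with human TDP1 were seeded at 400 cells/well in medium containing 20 nM camptothecin, exposed to pin-transferred compounds, and grown at 37 °C for at least 48 hr. Viability was read as ATP luminescence.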
HT1080 IDH1KD tx – qHTS for induction of synthetic lethality in tumor cells producing 2HG: qHTS for the HT-1080-IDH1KD cell line; HT-1080 IDH1 knockdown viability, ATP luminescence, 48 h; Potency, µM (titrated, usually from 46.1 µM), most hits filed as cytotoxic; hit rate 2% among 360,000
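Assay cells: HT-1080 with IDH1 knockdown, 750 per well, RPMI/5% FBS. Exposure: 48 h at 37 °C following 2 h pre-incubation. Read: CellTiter-Glo luminescence; fitted concentration-response, curve class assigned.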
KB-V1 cytotox – qHTS assay for MDR1-selective chemotherapeutics: Primary screen using the drug-selected MDR subline cells KB-V1; hit rate 3.4% among 400,000; KB-V1 MDR cells viability, CellTiter-Glo, 72 h; Potency, µM (highest dose often 46.1 µM), actives largely listed as cytotoxic; AID 1347076, 2019; further: nearly all actives have a fitted effect of over 60% in size
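Potencies derive from concentration-effect curves fitted to normalized luminescence (CellTiter-Glo) of KB-V1 cells treated for 72 h at 37 degrees C in phenol-red-free DMEM containing 10% FBS.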
KB-3-1 cytotox – qHTS assay for MDR1-selective chemotherapeutics: Primary screen using the parental adenocarcinoma cell KB-3-1; KB-3-1 viability, CellTiter-Glo ATP luminescence, 72 h; Potency, µM (series often up to 46.1 µM), usual class: cytotoxic; hit rate 1.4% among 400,000; AID 1347075, 2019; further: nearly all actives have a fitted effect of over 60% in size
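72 h, 37 °C compound treatment of KB-3-1 parental cells; CellTiter-Glo added, 10 min, luminescence read. Data corrected against DMSO-only plates and normalized before curve fitting.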
Numbers stand for hits; . = inactive; ? = inconclusive; / = no result shown; [ ] = remark or other dose. The call rests on the fitted dose curve; in most records, active means well fitted curve in the direction sought with a large enough effect; inconclusive means small, poorly fitted or top-dose-only effect, or another doubt; inactive means no such curve, though single readings can be large; an effect the other way counts as inactive or inconclusive.

SMILES	HT1080NT lethal	DT40 TDP1 no CPT	DT40 TDP1 CPT	HT1080 IDH1KD tx	KB-V1 cytotox	KB-3-1 cytotox
CCOC(=O)c1cc(-c2ccc(C)cc2)n(CC(=O)NC2CCCCCC2)c1C	/	?	23.1µM	/	.	?
Nc1nc(NCC2CCCO2)nc(Nc2cccc(F)c2)c1[N+](=O)[O-] (stereo not drawn)	.	?	?	.	.	.
CCn1c(=O)n(CC)c2cc(S(=O)(=O)N3CCC(c4ccccc4)CC3)ccc21	?	?	?	.	23.1µM	.
Nc1cc(=O)[nH]c(SCc2cccc(Cl)c2)n1	.	?	23µM	.	.	.
O=C(NC(=S)NNC(=O)c1cccs1)c1ccccc1	?	15µM	?	?	.	?
Cc1ccc(S(=O)(=O)Nc2ccccc2CNc2cccc(C)n2)cc1	.	16µM	?	.	5.8µM	.
COc1ccc(Br)cc1CNC(=O)CCc1cn(Cc2ccc(C)cc2)c2ccccc12	/	23µM	?	/	/	/
CCn1c2ccccc2c2cc(/C=N/O)ccc21	.	?	?	.	12µM	.
COc1ccc(NC(=O)Nc2nnc(N3CCCC3)s2)cc1	/	?	.	/	?	.
O=C(CCN1CCOCC1)c1ccccc1	?	3.55µM	2.59µM	?	.	.
CCN(CC)S(=O)(=O)c1ccc(NC(=O)c2cnccn2)cc1	.	.	.	.	.	.
COc1ccc(C(=O)/C=C2\NCCc3cc(OC)c(OC)cc32)cc1OC	.	16.4µM	16.4µM	?	.	.
CC1CC(C)CN(C(=O)Cn2c(SCC(=O)N3CCc4ccccc4C3)nc3ccccc32)C1 (stereo not drawn)	.	21µM	?	.	.	.
COc1ccc(C(=O)OCC(=O)c2cc(OC)ccc2OC)c(OC)c1	.	?	?	.	?	.
CCCCNC(=S)N/N=C/c1ccccc1F	.	15µM	?	.	?	.
Cc1cc(CNC(=O)c2cnn(-c3nccc(-c4cc(C)sc4C)n3)c2C2CC2)on1	/	?	16µM	/	/	/
COCCn1c(COc2ccc(OC)cc2)nc2ccccc21	.	?	?	.	8.2µM	.
COc1ccc(N2CCN(c3ccc(NC(=O)C4CCCCC4)cc3C#N)CC2)cc1	.	.	.	.[9.24 µM]	.	.
CSc1ccc(CN(C)C(=O)COc2ccc(C(=O)c3ccccc3)cc2)cc1	?	15µM	?	12µM	9.2µM	21µM
CC(C)n1c(SCC(=O)NC2CC2)nnc1C1CC1	.	.	.	.	.	.
COc1ccc(C2OC3=C(Nc4cc(C)c(C)cc4N3)C2=O)cc1 (stereo not drawn)	.	.	.	.	.	.
COc1ccc(N2C(=O)CS(=O)(=O)C23C(=O)N(Cc2ccccc2F)c2ccccc23)cc1Cl (stereo not drawn)	/	?	?	/	.	.
CCOc1ccc(CCNC(=O)c2ccc3[nH]c(C)c(C)c3c2)cc1	/	20.6µM	?	/	.	.
C=CCn1c(=NC(=O)C2COc3ccccc3O2)sc2cccc(OC)c21 (stereo not drawn)	.	23µM	?	.	?	?
CC(C)C(=O)NC(=S)Nc1ccc(CN2CCOCC2)cc1	.	.	.	.	?	.
SMILES	HT1080NT lethal	DT40 TDP1 no CPT	DT40 TDP1 CPT	HT1080 IDH1KD tx	KB-V1 cytotox	KB-3-1 cytotox
COc1cc(C2SCC(=O)N2Cc2ccccc2)ccc1O (stereo not drawn)	.	.	.	.	.	.
Cc1ccc(CCNC(=O)c2ccc(Nc3nc4ccccc4n4nnnc34)cc2)cc1	/	18µM	?	/	.	.
COc1ccc(CN(Cc2ccco2)c2cnc(S(C)(=O)=O)nc2C(=O)Nc2ccc(F)cc2)cc1	/	?	?	/	.	.
CC(C)NCC1CCc2cc(CO)c([N+](=O)[O-])cc2N1 (stereo not drawn)	.	.	?	.	.	.
CC(C)Cn1c(N)c(C(=O)CSc2ncn[nH]2)c(=O)n(C)c1=O	.	?	.	.	.	.
CC(=O)N1CCCN(Cc2cn(-c3ccc(C)cc3)nc2-c2ccc(F)cc2)CC1	.	18.4µM	?	.	.	.
O=C(NNC(=O)C1CCN(Cc2cccc(F)c2)CC1)c1cccc(Cl)c1	.	?	.	.	.	.
Cc1ccc(S(=O)(=O)N2CCC(=O)N(C(COCc3cccc(C)c3)Cc3ccccc3)CC2)cc1 (stereo not drawn)	.	?	?	.	.	.
O=c1cc(O)cc2n1CCC2	.	.	.	.	.	.
CCCCNC(=O)c1nc(-c2cccs2)oc1-c1ccc(Cl)cc1	.	15µM	?	.	?	.
CC(=O)Nc1ccc(S(=O)(=O)N2CCC(n3c(C(F)(F)F)nc4cccnc43)CC2)cc1	/	?	?	/	.	.
COC(=O)c1ccc(-n2ccnc2)cc1	.	.	.	.	.	?
O=C1NC(=S)S/C1=C\c1cc(Cl)cc(Cl)c1O	.	?	?	.	.	?
COC(=O)C1=CN(c2cccc(OCc3ccccc3)c2)C(N)=C(C#N)C1c1cccc(OC)c1OC (stereo not drawn)	.	15µM	15µM	.	?	.
COc1ccc(C(=O)Nc2nc3c(s2)Cc2cc(OC)ccc2-3)cc1	.	?	?	.	?	.
Cc1ccc(NC(=O)c2oc3ccc(S(=O)(=O)N4CCC5(CC4)OCCO5)cc3c2C)c(C)c1	/	6.5µM	8.2µM	/	/	/
Cc1c(C#N)c2ccccc2n1C	.	.	.	.	.	?
CC(C)(C)OC(=O)N1CCCC(C(=O)Nc2cccc(C(=O)N3CCCCC3)c2)C1 (stereo not drawn)	.	.	.	.	.	.
O=S(=O)(NCCc1csc(-c2cccnc2)n1)c1ccc(Cl)s1	.	23.1µM	11.6µM	.	.	.
O=C(NCCOCCO)C(=O)Nc1c2c(nn1-c1ccc(F)cc1)CSC2	/	.	.	/	.	.
CC(C)(C)c1csc(NC(=O)c2ccncc2)n1	.	20.6µM	?	.	?	?
CC(=O)Nc1ccc(NC2CCCCC2NS(=O)(=O)c2ccccc2)cc1 (stereo not drawn)	.	.	.	.	.	.
Cc1cc(=O)oc2cc(OCC(=O)N3c4ccccc4CC3C)ccc12 (stereo not drawn)	2.6µM	2.3µM	4.1µM	2.6µM	2.6µM	2.9µM
